Structures can show the parent of a compound that is named as a salt. ± gives the standard error. Screen size: about 1,300 compounds; about 130 (10%) showed an effect of 50% or more. The full list was thinned out, with strong results kept by preference.
System: Trichoderma virens ATCC 9645
Experiment: growth yield (OD600) with compound + IPBC relative to untreated control; higher = less growth inhibition
Details: compound concentration: 100 uM, IPBC concentration: 200 ng/ml
How it was run: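 Library compounds (100 μM final), with or without a co-applied biocide (200 ng ml^−1), were added to 100 μl aliquots of Trichoderma virens ATCC 9645 spores at 15,000 spores ml^−1 in potato dextrose broth. Cultures were grown at 30 °C in 96-well plates, and OD600 was measured at 40 h and 72 h. Each growth value is a mean of duplicate screens, expressed relative to the control with neither agent.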

Structure (SMILES)	growth yield (40 h) [%]	growth yield (72 h) [%]
CCNCC(O)c1cccc(O)c1 (stereo not drawn) [Etilefrine hydrochloride] + CCCCNC(=O)OCC#CI [3-iodo-2-propynyl butylcarbamate (IPBC)]	96.9 ± 3.5	98.1 ± 2.4
CCOc1cc(CC(=O)N[C@@H](CC(C)C)c2ccccc2N2CCCCC2)ccc1C(=O)O [Repaglinide] + CCCCNC(=O)OCC#CI [3-iodo-2-propynyl butylcarbamate (IPBC)]	104 ± 7.3	104 ± 4.8
CN(C)CCC=C1c2ccccc2C=Cc2ccccc21 [Cyclobenzaprine hydrochloride] + CCCCNC(=O)OCC#CI [3-iodo-2-propynyl butylcarbamate (IPBC)]	65.1	88.41 ± 0.73
CC(=O)N[C@@H](CC(C)C)C(=O)O [N-Acetyl-L-leucine] + CCCCNC(=O)OCC#CI [3-iodo-2-propynyl butylcarbamate (IPBC)]	86.57 ± 0.16	93.8 ± 2.3
CN1CCCN(C(c2ccccc2)c2ccc(Cl)cc2)CC1 (stereo not drawn) [Homochlorcyclizine dihydrochloride] + CCCCNC(=O)OCC#CI [3-iodo-2-propynyl butylcarbamate (IPBC)]	58.5 ± 2.2	89.9 ± 1.6
CN(C)CCOC(c1ccc(Cl)cc1)c1ccccn1 (stereo not drawn) [Carbinoxamine maleate salt] + CCCCNC(=O)OCC#CI [3-iodo-2-propynyl butylcarbamate (IPBC)]	103 ± 9.4	102 ± 4.9
CN1CCN(C(c2ccccc2)c2ccc(Cl)cc2)CC1 (stereo not drawn) [Chlorcyclizine hydrochloride] + CCCCNC(=O)OCC#CI [3-iodo-2-propynyl butylcarbamate (IPBC)]	76.9 ± 1.6	91.6 ± 2.6
CN(Cc1ccc(C(C)(C)C)cc1)Cc1cccc2ccccc12 [Butenafine Hydrochloride] + CCCCNC(=O)OCC#CI [3-iodo-2-propynyl butylcarbamate (IPBC)]	4.13	2.73
OCCOCCN1CCN(C2=Nc3ccccc3Sc3ccccc32)CC1 [Quetiapine hemifumarate] + CCCCNC(=O)OCC#CI [3-iodo-2-propynyl butylcarbamate (IPBC)]	72.75 ± 0.64	85.7 ± 3.2
C=C1C[C@@H]2[C@H](CC[C@]3(C)C(=O)CC[C@@H]23)[C@@]2(C)C=CC(=O)C=C12 [Exemestane] + CCCCNC(=O)OCC#CI [3-iodo-2-propynyl butylcarbamate (IPBC)]	63.5 ± 0.64	77.6 ± 1.5
O=C(O)CCCC[C@@H]1SC[C@@H]2NC(=O)N[C@@H]21 [Biotin] + CCCCNC(=O)OCC#CI [3-iodo-2-propynyl butylcarbamate (IPBC)]	85.3 ± 3.3	91.03 ± 0.84
COC(=O)Nc1nc2cc(C(=O)c3cccs3)ccc2[nH]1 [Nocodazole] + CCCCNC(=O)OCC#CI [3-iodo-2-propynyl butylcarbamate (IPBC)]	107 ± 2.9	109 ± 1.1
O=C(CCCCCCC(=O)Nc1ccccc1)NO [Vorinostat] + CCCCNC(=O)OCC#CI [3-iodo-2-propynyl butylcarbamate (IPBC)]	107 ± 9.5	99.5 ± 3.9
O=c1[nH]c2ccccc2n1CCCN1CCC(n2c(=O)[nH]c3cc(Cl)ccc32)CC1 [Domperidone] + CCCCNC(=O)OCC#CI [3-iodo-2-propynyl butylcarbamate (IPBC)]	63.5 ± 2.9	91.8 ± 2.4
Oc1c(Cl)cc(Cl)c(Cl)c1Cc1c(O)c(Cl)cc(Cl)c1Cl [Hexachlorophene] + CCCCNC(=O)OCC#CI [3-iodo-2-propynyl butylcarbamate (IPBC)]	19.4 ± 4.8	80.2 ± 2.6
CC(=O)OCC(=O)[C@@]1(O)CC[C@H]2[C@@H]3CCC4=CC(=O)C=C[C@]4(C)[C@@]3(F)[C@@H](O)C[C@@]21C [Isoflupredone acetate] + CCCCNC(=O)OCC#CI [3-iodo-2-propynyl butylcarbamate (IPBC)]	87.8 ± 2.1	91.7 ± 1.1
CN(C/C=C/C#CC(C)(C)C)Cc1cccc2ccccc12 [Terbinafine] + CCCCNC(=O)OCC#CI [3-iodo-2-propynyl butylcarbamate (IPBC)]	3.18 ± 0.64	2.94 ± 0.42
CN(C)CCOC1=Cc2ccccc2Sc2ccc(Cl)cc21 [Zotepine] + CCCCNC(=O)OCC#CI [3-iodo-2-propynyl butylcarbamate (IPBC)]	38.6 ± 0.16	97.7
Cc1cccc(CN2CCN(C(c3ccccc3)c3ccc(Cl)cc3)CC2)c1 (stereo not drawn) [Meclozine dihydrochloride] + CCCCNC(=O)OCC#CI [3-iodo-2-propynyl butylcarbamate (IPBC)]	3.02 ± 1.1	3.78 ± 0.63
CN(C)CCCOc1nn(Cc2ccccc2)c2ccccc12 [Benzydamine hydrochloride] + CCCCNC(=O)OCC#CI [3-iodo-2-propynyl butylcarbamate (IPBC)]	65.8 ± 2.2	88.4 ± 2.2
CC(C)C(=O)OCC(=O)[C@@]12O[C@H](C3CCCCC3)O[C@@H]1C[C@H]1[C@@H]3CCC4=CC(=O)C=C[C@]4(C)[C@H]3[C@@H](O)C[C@@]12C [Ciclesonide] + CCCCNC(=O)OCC#CI [3-iodo-2-propynyl butylcarbamate (IPBC)]	107 ± 6.8	103 ± 5.8
O=C1NCCN1CCN1CCC(c2cn(-c3ccc(F)cc3)c3ccc(Cl)cc23)CC1 [Sertindole] + CCCCNC(=O)OCC#CI [3-iodo-2-propynyl butylcarbamate (IPBC)]	5.24 ± 0.79	3.46 ± 0.1

Structure (SMILES)	growth yield (40 h) [%]	growth yield (72 h) [%]
C#CCN(C)Cc1ccccc1 [Pargyline hydrochloride] + CCCCNC(=O)OCC#CI [3-iodo-2-propynyl butylcarbamate (IPBC)]	89.3 ± 4.5	95.5 ± 2.4
CN(C)CC/C=C1\c2ccccc2CSc2ccccc21 [Dosulepin hydrochloride] + CCCCNC(=O)OCC#CI [3-iodo-2-propynyl butylcarbamate (IPBC)]	77.5	99 ± 1.1
c1ccc2c(CC3=NCCN3)cccc2c1 [Naphazoline hydrochloride] + CCCCNC(=O)OCC#CI [3-iodo-2-propynyl butylcarbamate (IPBC)]	87 ± 1.9	91.9
O=C(O)Cc1ccccc1Nc1c(Cl)cccc1Cl [Diclofenac sodium] + CCCCNC(=O)OCC#CI [3-iodo-2-propynyl butylcarbamate (IPBC)]	44.79 ± 0.32	74.7 ± 1.5
COc1cc2nc(N3CCN(C(=O)c4ccco4)CC3)nc(N)c2cc1OC [Prazosin hydrochloride] + CCCCNC(=O)OCC#CI [3-iodo-2-propynyl butylcarbamate (IPBC)]	84.82 ± 0.32	92.6 ± 1.1
Cc1cccc(Nc2ccncc2S(=O)(=O)NC(=O)NC(C)C)c1 [Torsemide] + CCCCNC(=O)OCC#CI [3-iodo-2-propynyl butylcarbamate (IPBC)]	95.3	114 ± 17
O=C(O)COC(=O)Cc1ccccc1Nc1c(Cl)cccc1Cl [Aceclofenac] + CCCCNC(=O)OCC#CI [3-iodo-2-propynyl butylcarbamate (IPBC)]	79.9 ± 0.48	95.9 ± 1.7
OCCN1CCN(CC/C=C2/c3ccccc3Sc3ccc(Cl)cc32)CC1 [Zuclopenthixol dihydrochloride] + CCCCNC(=O)OCC#CI [3-iodo-2-propynyl butylcarbamate (IPBC)]	4.92 ± 0.16	3.57 ± 0.21
CNCC[C@@H](Oc1cccc2ccccc12)c1cccs1 [(R)-Duloxetine hydrochloride] + CCCCNC(=O)OCC#CI [3-iodo-2-propynyl butylcarbamate (IPBC)]	61.6 ± 3.8	90.3 ± 0.1
CN(C/C=C/c1ccccc1)Cc1cccc2ccccc12 [Naftifine hydrochloride] + CCCCNC(=O)OCC#CI [3-iodo-2-propynyl butylcarbamate (IPBC)]	13.2 ± 3	50 ± 2.2
CC(=O)Nc1ccc(O)cc1 [Acetaminophen] + CCCCNC(=O)OCC#CI [3-iodo-2-propynyl butylcarbamate (IPBC)]	105 ± 20	103 ± 14
CC(C)[N+](C)(CCOC(=O)C1c2ccccc2Oc2ccccc21)C(C)C [Propantheline bromide] + CCCCNC(=O)OCC#CI [3-iodo-2-propynyl butylcarbamate (IPBC)]	78.8 ± 3.2	89.1 ± 3.6
OC(CCN1CCCCC1)(c1ccccc1)C1CCCCC1 (stereo not drawn) [Trihexyphenidyl-D,L Hydrochloride] + CCCCNC(=O)OCC#CI [3-iodo-2-propynyl butylcarbamate (IPBC)]	101 ± 16	102 ± 8.6
CN[C@@H]1[C@H](O[C@H]2[C@H](O[C@H]3[C@H](O)[C@@H](O)[C@H](N=C(N)N)[C@@H](O)[C@@H]3N=C(N)N)O[C@@H](C)[C@]2(O)C=O)O[C@@H](CO)[C@H](O)[C@H]1O [Streptomycin sulfate] + CCCCNC(=O)OCC#CI [3-iodo-2-propynyl butylcarbamate (IPBC)]	101 ± 3.8	99.9 ± 1.1
Cc1ccc(Cl)c(Nc2ccccc2C(=O)O)c1Cl [Meclofenamic acid sodium salt monohydrate] + CCCCNC(=O)OCC#CI [3-iodo-2-propynyl butylcarbamate (IPBC)]	71.3 ± 1.4	85.3 ± 1.8
O=C(O)c1cn(-c2ccc(F)cc2)c2cc(N3CCNCC3)c(F)cc2c1=O [Sarafloxacin] + CCCCNC(=O)OCC#CI [3-iodo-2-propynyl butylcarbamate (IPBC)]	81.2 ± 6.8	98.2 ± 5.5
CC(C)CC(=O)N[C@H](C(=O)N[C@H](C(=O)N[C@@H](CC(C)C)[C@@H](O)CC(=O)N[C@@H](C)C(=O)N[C@@H](CC(C)C)[C@@H](O)CC(=O)O)C(C)C)C(C)C [Pepstatin A] + CCCCNC(=O)OCC#CI [3-iodo-2-propynyl butylcarbamate (IPBC)]	96.4 ± 11	103 ± 6.7
CCC1(c2cccc(O)c2)CCCCN(C)C1 (stereo not drawn) [Meptazinol hydrochloride] + CCCCNC(=O)OCC#CI [3-iodo-2-propynyl butylcarbamate (IPBC)]	89.7 ± 3.6	92.5 ± 2.7
C[C@]12CC[C@@H]3c4ccc(OS(=O)(=O)O)cc4CC[C@H]3[C@@H]1CCC2=O [Estropipate] + CCCCNC(=O)OCC#CI [3-iodo-2-propynyl butylcarbamate (IPBC)]	87 ± 1.6	89.7 ± 2
CN(C)CC/C=C1/c2ccccc2Sc2ccc(Cl)cc21 [Chlorprothixene hydrochloride] + CCCCNC(=O)OCC#CI [3-iodo-2-propynyl butylcarbamate (IPBC)]	24.5 ± 7.9	83.6 ± 8.9
O=C(Nc1ccccc1)OCC(CN1CCCCC1)OC(=O)Nc1ccccc1 (stereo not drawn) [Diperodon hydrochloride] + CCCCNC(=O)OCC#CI [3-iodo-2-propynyl butylcarbamate (IPBC)]	77.4 ± 4.3	96.9 ± 1.7
CC(Cc1cccc(C(F)(F)F)c1)NCCOC(=O)c1ccccc1 (stereo not drawn) [Benfluorex] + CCCCNC(=O)OCC#CI [3-iodo-2-propynyl butylcarbamate (IPBC)]	56.4 ± 1.8	81.8 ± 1.5

Source: the supplement of paper PMC8007513
